Efflux pump mplx: blocks antifungal efflux pumps in multiplex yeast assay; S. cerevisiae Candida pump triplex, Nile Red efflux; actives 0.44% (n = 330,000); inhibition, % at 10 µM;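 active = plate passing quality check with inhibition over a set limit, or well fluorescence over plate mean plus 4 SD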;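 also: Nile Red retained in pooled yeast measured as flow cytometry median fluorescence; 0% = buffer negative control and 100% = Enniatin B positive control; higher means more Nile Red kept so more efflux inhibition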
SUMO Mot1 rescue: inhibitors of SUMOylation pathway: yeast Mot1-301 growth rescue | growth rescue, % at 18.8 µM | AID 2716 | actives 1% (n = 320,000) | S. cerevisiae Mot1-301 growth rescue, ATP luminescence, 38.5C; percent above DMSO median, 100 means doubled;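 active = every valid replicate shows activation above 250% relative to neutral control wells; inactive = the rest, any valid replicate at or below 250%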;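 also: OY570 slx delta 5 strain wells were the positive control but not used for scaling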
sPLA2-III inh: Inhibits HGIII-sPLA2 liposome hydrolysis, primary screen | actives 0.56% (n = 370,000) | Q9NZ20 | QFRET BODIPY PC-A2 liposome hydrolysis, fluorescence | inhibition, % at 12.2 µM;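 active = inhibition above mean plus 3 SD of compounds lying within the high and low control bounds, cut at about 19% in these data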;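 also: 0% = median of test compound wells and 100% = no enzyme DMSO wells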
Target sequence (Q9NZ20 whole entry, looked up): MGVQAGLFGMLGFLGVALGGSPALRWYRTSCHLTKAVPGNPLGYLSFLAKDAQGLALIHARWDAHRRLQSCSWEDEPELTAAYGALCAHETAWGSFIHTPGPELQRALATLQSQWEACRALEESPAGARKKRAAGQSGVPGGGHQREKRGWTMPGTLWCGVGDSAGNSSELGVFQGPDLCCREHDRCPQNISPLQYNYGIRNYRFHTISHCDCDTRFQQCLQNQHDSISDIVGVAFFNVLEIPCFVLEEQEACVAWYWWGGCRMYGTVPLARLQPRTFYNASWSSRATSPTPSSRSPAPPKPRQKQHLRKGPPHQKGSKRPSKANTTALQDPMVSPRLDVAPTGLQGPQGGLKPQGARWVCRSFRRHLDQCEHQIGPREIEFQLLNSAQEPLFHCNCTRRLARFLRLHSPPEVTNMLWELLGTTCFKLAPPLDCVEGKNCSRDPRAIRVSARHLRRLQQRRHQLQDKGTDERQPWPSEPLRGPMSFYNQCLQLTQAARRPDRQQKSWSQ
SKN-1 inh: C. elegans SKN-1 inhibition. C. elegans VP596 Pgst-4::GFP/RFP ratio, acrylamide-induced, 24 h. inhibition, % at 21.8 µM. actives 0.49% (n = 360,000). AID 624304;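 active = interference check ratio from 0.5 to 1.5 plus GFP to RFP signal ratio inhibition reaching or exceeding a fixed threshold, cut at about 30% in these data, passing the limit was not always enough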
Yeast cmpd fluor: counter-screen for efflux pump inhibitors: compound fluorescence. shares compounds with Efflux pump mplx. S. cerevisiae AD/pABC3, flow cytometry. fluorescence ratio to DMSO, % at 10 µM. actives 4% (n = 1,700);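 active = fluorescence ratio to DMSO above its plate's cutoff, the plate mean ratio plus 5 SD, cut at about 210% in these data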;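 also: unstained yeast with no Nile Red so the signal is compound autofluorescence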
CaMdr1 efflux inh: inhibitors of Candida albicans Mdr1 efflux pump; shares compounds with Efflux pump mplx; S. cerevisiae AD/CaMDR1, Nile Red efflux, flow cytometry; inhibition, % at 10 µM; actives 1% (n = 1,700); AID 588518; in the data active = inhibition above about 26%;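 also: 0% = DMSO vehicle and 100% = reference inhibitor; higher means more Nile Red retained so more efflux inhibition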
Cdr2 pump inh: Candida Cdr2 efflux pump inhibition. shares compounds with Efflux pump mplx. S. cerevisiae AD/CaCDR2, Nile Red retention, flow cytometry. Nile Red retention ratio vs DMSO, % at 10 µM. actives 4% (n = 1,700). AID 588520; in the data active = Nile Red retention ratio vs DMSO above about 190%;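 also: higher ratio means more blocking of Cdr2 efflux of the dye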
Cdr1 pump inh: inhibitors of Candida albicans Cdr1 efflux pump; shares compounds with Efflux pump mplx; S. cerevisiae AD/CaCDR1, Nile Red efflux, flow cytometry; inhibition, % at 10 µM; actives 1% (n = 1,700);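 active = inhibition above the screen-wide mean plus twice its standard deviation, cut at about 32% in these data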
Active calls of the source: *; i = inactive; · = no result given. A selection: hits, their analogues and other compounds. The true share with any hit is near 2.2%.

SMILES	Efflux pump mplx	SUMO Mot1 rescue	sPLA2-III inh	SKN-1 inh	Yeast cmpd fluor	CaMdr1 efflux inh	Cdr2 pump inh	Cdr1 pump inh
O=C(COC(=O)Cc1ccc(F)cc1)NC1CCCCCC1	·	·	-10	14	·	·	·	·
NC(=O)C1CCN(C(=O)CCC(=O)c2cccs2)CC1	0	54	14	-6	·	·	·	·
COc1ccc(-c2ccc3c(n2)CCCN3S(=O)(=O)c2ccc(C(F)(F)F)cc2)cc1	·	·	7	·	·	·	·	·
O=C(NC(=S)Nc1ccc2nc[nH]c2c1)c1ccccc1	0	-13	7	-4	105	0	101	0
COc1ccc(-c2cccc(C3CC=CC4C3C(=O)N(Cc3ccccc3)C4c3ccc4ccccc4c3)c2)cc1 (configuration not stated)	0	64	13	-12	·	·	·	·
O=c1cc(-c2ccccc2)c2cc(Cl)c(O)c(CN3CCOCC3)c2o1	0	4	1	0	·	·	·	·
COCCCN1C(=O)[C@H](CC(=O)N2CCCC2)[C@]2(C(=O)OC)CCCCC=C12	·	·	3	·	·	·	·	·
Cc1cccc(C(=O)NC(=S)Nc2ccc(Cc3ccncc3)cc2)c1	0.7*	-21	2	11	103	0	121	0
COc1cccc(-n2nc(-c3ccnn3-c3ccc(C)cc3)c(=O)n(C)c2=O)c1	0	-12	-10	-23	·	·	·	·
NC(=S)N/N=C/c1ccc2ccccc2c1	8.2*	86	17	8	112	0	108	0
Nc1c(Cl)cc(C2=NCCn3nc4ccccc4c32)cc1Cl	0.6*	30	6	5	87	1	94	1
COc1ccc(/C=N/NC2=NS(=O)(=O)c3ccccc32)cc1OC(C)=O	0	-18	-2	-6	·	·	·	·
COc1cccc(-c2nnc(SC(C(=O)c3c[nH]c4ccccc34)c3ccccc3)n2C)c1 (configuration not stated)	0.8*	-9	-10	4	103	0	104	0
c1ccc(C[C@H]2CNCCN2CCCCC2CCCCC2)cc1	0	-34	17	-30	·	·	·	·
O=S(=O)(Nc1ccc(-c2ccc(N3CCOCC3)nn2)cc1)c1ccc(Cl)c(Cl)c1	0.8*	342	-40	18	102	0	114	0
Cc1ccc(C2=NN(CC(=O)NCc3ccccn3)C(=O)CC2)cc1	7.6*	4	2	6	92	0	91	0
Cc1cccc(NC(=O)CSc2nc(C)c(Cc3ccccc3)c(=O)[nH]2)c1C	2.1*	-17	·	·	98	0	101	0
Cc1ccc(/C=C/C(=O)OCC(=O)NCCN2C(=O)CSC2=O)cc1	0	4	-11	2	·	·	·	·
COC(=O)C1=COC(C)C2CN3CCc4c([nH]c5cc(OC)c(OC)cc45)C3CC12 (configuration not stated)	0.9*	-4	-30	-1	107	0	119	0
CCCCCNC(=O)c1ccc2c(=O)n(CC3CCCO3)c(=S)[nH]c2c1 (configuration not stated)	0	-1	4	8	·	·	·	·
O=C(c1cccc(F)c1)N1CCN(C(=O)c2cc3ncc(Br)cn3n2)CC1	14*	-21	8	2	103	0	99	0
Cc1ccc(S(=O)(=O)NC(=O)COc2ccc([N+](=O)[O-])cc2)cc1	0	201	1	0	·	·	·	·
COC(=O)c1cc(OC)nc2c1c(=O)n(C)c(=O)n2C	9.6*	-10	4	8	98	0	96	0
COC(=O)C1=C(C)NC(=O)/C1=C\c1cccs1	0	4	7	-11	·	·	·	·
Cc1ccc(C)n1-c1ccc(N2CCOCC2)nc1	12*	10	·	12	99	0	88	0
SMILES	Efflux pump mplx	SUMO Mot1 rescue	sPLA2-III inh	SKN-1 inh	Yeast cmpd fluor	CaMdr1 efflux inh	Cdr2 pump inh	Cdr1 pump inh
CCOC(=O)c1c(C)[nH]c(C(=O)OCC(O)=C(C#N)c2nc3ccccc3[nH]2)c1C	·	·	-9	14	·	·	·	·
CCC(C)(C)n1nnnc1C(c1ccc2ncccc2c1)N1CCN(c2ccc(O)cc2)CC1 (configuration not stated)	0	-8	6	2	·	·	·	·
CCCC[C@@H]1C(=O)N2N=Cc3ccccc3[C@H]2N2N=Cc3ccccc3[C@@H]12	·	·	6	·	·	·	·	·
Cc1ccc(CC2CC(=O)N(Cc3ccco3)C2=O)cc1 (configuration not stated)	1.2*	266	-7	-13	108	0	110	0
NC(=O)c1nc[nH]c1C(=O)Nc1cccc(NC(=O)c2cccc(C(F)(F)F)c2)c1	0	10	4	9	·	·	·	·
Cc1ccc(NC(=O)c2cccc(S(=O)(=O)N(C)c3ccccc3)c2)cc1S(=O)(=O)N1CCOCC1	8.0*	0	-24	13	107	0	104	0
Cc1c(NC(=O)Cn2ccc([N+](=O)[O-])n2)c(=O)n(-c2ccccc2)n1C	0.5*	5	-3	2	105	0	101	0
Cc1ccccc1OCc1nc2c3c(ncn2n1)-c1ccccc1CC31CCCC1	34*	-10	-5	6	89	0	102	0
CCn1c(C(=O)N2CCCC(C(=O)NCCc3ccc(C)cc3)C2)cc2sccc21 (configuration not stated)	1.0*	7	-9	-2	103	0	94	0
O=C(COC(=O)c1ccccn1)c1ccc(Br)cc1	1.3*	3	-6	8	100	0	91	0
COc1ccc(-c2cc(=O)n(-c3ccc([N+](=O)[O-])cc3)[nH]2)cc1	14*	-6	5	-8	87	0	104	0
CC[n+]1c(/C=C/C=C/N(C(C)=O)c2ccccc2)sc2ccccc21	1.3*	-6	13	72	309*	2	125	1
CCCc1cc(=O)[nH]c(SCC(=O)N2CCCC2=O)n1	0	-2	11	-13	·	·	·	·
O=C1CC(C(=O)N2CCN(S(=O)(=O)c3cccc(F)c3)CC2)CN1Cc1ccccc1Cl (configuration not stated)	0	23	-10	1	·	·	·	·
CCCNCc1nnc(-c2ccccc2Cl)o1	0	16	1	1	·	·	·	·
Cc1ccc(C(C)(C)C)cc1S(=O)(=O)N1CCC(C(=O)N2CCN(c3ccc(O)cc3)CC2)CC1	0.8*	218	-22	-13	117	0	118	0
CC(=O)N(\C=C/C=C/C=C1\Sc2ccccc2C1=O)c1ccccc1	5.7*	-9	7	27	297*	0	149	0

High-throughput results (PubChem)
